From PubChem BioAssay (NCATS)
Inconclusive results are not listed. Calls of active or inactive are those of the source.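 The calls were made as follows, unless noted: active = compounds whose dose series gives a full or clear partial fitted curve of increased nuclear translocation; inconclusive = weak partial curve or effect only at the top dose; inactive = no dose-dependent translocation response.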

biological target: Glucocorticoid receptor (Homo sapiens) (UniProt P04150); test: GR-GFP Redistribution (AID 450); details: U2OS GR-GFP nuclear translocation, laser cytometry, 2 h; series mostly up to 20.6 µM; also: potency is read from the fitted curve at half-maximal effect
Sequence (P04150 whole entry, looked up, the tested form may be a part): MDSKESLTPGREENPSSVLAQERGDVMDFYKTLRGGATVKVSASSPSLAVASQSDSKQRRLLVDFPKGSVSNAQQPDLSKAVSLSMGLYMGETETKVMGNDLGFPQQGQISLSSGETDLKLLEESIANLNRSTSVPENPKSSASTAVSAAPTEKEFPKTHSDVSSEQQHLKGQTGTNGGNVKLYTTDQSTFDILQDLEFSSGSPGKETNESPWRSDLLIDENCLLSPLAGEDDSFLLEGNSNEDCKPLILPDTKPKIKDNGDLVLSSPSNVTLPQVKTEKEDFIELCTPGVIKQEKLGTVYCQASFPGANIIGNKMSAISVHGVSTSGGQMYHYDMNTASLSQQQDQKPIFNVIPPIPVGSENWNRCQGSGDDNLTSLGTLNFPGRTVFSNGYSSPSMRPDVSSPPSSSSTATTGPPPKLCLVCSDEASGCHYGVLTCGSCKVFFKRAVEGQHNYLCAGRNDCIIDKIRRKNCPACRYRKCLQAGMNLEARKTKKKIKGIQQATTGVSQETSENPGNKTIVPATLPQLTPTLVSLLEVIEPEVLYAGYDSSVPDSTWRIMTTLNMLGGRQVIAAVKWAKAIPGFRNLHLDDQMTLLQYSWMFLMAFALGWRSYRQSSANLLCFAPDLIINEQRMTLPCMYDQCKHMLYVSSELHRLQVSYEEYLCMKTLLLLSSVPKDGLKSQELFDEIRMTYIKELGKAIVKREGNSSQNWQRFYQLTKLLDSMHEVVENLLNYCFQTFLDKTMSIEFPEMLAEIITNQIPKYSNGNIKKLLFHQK

Potency, inactive:
COc1ccccc1-c1nn2c(-c3ccc(C(C)(C)C)cc3)nnc2s1 > 20.6 µM
C=CCn1c(=S)[nH]c2nc3c(cc2c1=O)COC(C)(C)C3 > 20.6 µM
FC(F)(F)c1cc(CO[C@@H]2CCCN[C@H]2c2ccccc2)cc(C(F)(F)F)c1 > 46 µM
CC(=Nc1cccc(O)c1)c1sc2ccccc2c1O > 20.6 µM
COC(=O)c1sc(NC(=O)c2oc3ccccc3c2C)nc1C > 20.6 µM
C#CCSC1=C(C#N)C(c2cccs2)C(C(=O)OCC)=C(C)N1 (configuration not stated) > 20.6 µM
OC1(C2(O)CC(c3ccccc3)ON2)CCCCC1 (configuration not stated) > 20.6 µM
COCCCNc1nc2c(c(=O)[nH]c(=O)n2C)n1CC(O)COc1ccccc1 (configuration not stated) > 20.6 µM
O=C(/C=C\c1ccc(O)cc1)c1ccc(O)cc1O > 46 µM
COC(=O)[C@@H](NC(=O)c1cc(-c2ccccc2)nc2ccccc12)c1ccccc1 > 46 µM
Cc1ccc(NC(=O)CSC2=C(C#N)C(c3ccc4c(c3)OCO4)CC(=O)N2)cc1C (configuration not stated) > 20.6 µM
Cc1cc(C)c(-n2c(O)c(C=NCCN3CCOCC3)c(=O)[nH]c2=O)c(C)c1 > 20.6 µM
CN1CCc2cc(O)c(O)cc2[C@H](c2ccccc2)C1 > 46 µM
COc1cc(/C=C\C(=O)N2CCC=CC2=O)cc(OC)c1OC > 20.6 µM
Cc1ccc(N2CC(C(=O)Nc3ccc(N(C)C)cc3)CC2=O)cc1C (configuration not stated) > 20.6 µM
O=C(Oc1oc(-c2ccco2)nc1C=Nc1ccccc1)c1ccco1 > 20.6 µM
Cc1c(NC(=O)c2coc(=O)c(Br)c2)c(=O)n(-c2ccccc2)n1C > 20.6 µM
O=C(COc1ccc(-c2nnc(N3CCCCC3)c3ccccc23)cc1)N1CCCCC1 > 20.6 µM
COc1ccccc1C(=O)NC(=Nc1nc2ccccc2o1)NC(=O)c1ccccc1OC > 20.6 µM
CCSc1nc(N)c(C#N)c(-c2ccccc2Cl)c1C#N > 20.6 µM
OCCNc1ncnc2c1c(-c1ccccc1)c(-c1ccccc1)n2Cc1ccco1 > 20.6 µM
COc1ccc(NC(=O)CSC2=C(C#N)C(c3ccco3)C3=C(CCCC3=O)N2)c(OC)c1 (configuration not stated) > 20.6 µM
O=C(O)C1CC=CCC1C(=O)N1CCN(c2nc(-c3ccccc3)c3ccccc3n2)CC1 (configuration not stated) > 20.6 µM
O=C(Oc1oc(-c2ccco2)nc1C=Nc1ccccc1)c1ccoc1 > 20.6 µM
Clc1ccc(-n2ncc3c(NCc4ccccn4)ncnc32)cc1 > 20.6 µM

biological target: Glucocorticoid receptor (Homo sapiens) (UniProt P04150); test: GR-EFC Redistribution (AID 451; calls by dose curve; also: potency is read from the fitted curve at half-maximal effect); details: CHO-K1 GR-EFC translocation, beta-gal luminescence, 2 h
Summary of the method: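 CHO-K1 cells stably expressing nuclear-localized β-gal enzyme acceptor and GR fused C-terminally to the enzyme donor fragment; ligand-driven nuclear translocation restores β-gal by complementation. Compounds titrated up to 46 uM final, 2 h at 37 °C; luminescence read.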

Potency, inactive:
CC[C@]1(O)C[C@H]2CN(CCc3c([nH]c4ccccc34)[C@](C(=O)OC)(c3cc4c(cc3OC)N(C)[C@@H]3[C@](O)(C(=O)OC)[C@H](OC(C)=O)[C@]5(CC)C=CCN6CC[C@]43[C@@H]65)C2)C1 > 46 µM
Nc1ncnc2c1ncn2[C@@H]1O[C@@H](CO)[C@H](O)[C@@H]1O > 46 µM
FC(F)(F)c1cc(CO[C@@H]2CCCN[C@H]2c2ccccc2)cc(C(F)(F)F)c1 > 46 µM
CN1CCc2cc(O)c(O)cc2[C@H](c2ccccc2)C1 > 46 µM
COc1cc(/C=C\C(=O)N2CCC=CC2=O)cc(OC)c1OC > 20.6 µM

biological target: Mitogen-activated protein kinase 10 (Mus musculus) (UniProt Q61831); test: JNK3 AlphaScreen Assay (AID 530; active = well fitted curve in either direction with a large enough effect, not every such curve was filed as active;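 also: kinase came from lysate of stimulated human HepG2 cells; signal reports phosphorylation of biotinylated GST-cJun 1-79 at Ser73 with 10 µM ATP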); details: JNK3 lysate, c-Jun phosphorylation; series mostly up to 57.1 µM
Summary of the method: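 Biotinylated GST-cJun(1-79) served as substrate for JNK3 in HepG2 lysates stimulated with IL-1beta and TNF-alpha. ATP was 10 uM final, pH 7.6. Ser73 phosphorylation was quantified by AlphaScreen (680 nm excitation).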

Potency, inactive:
Nc1ncnc2c1ncn2[C@@H]1O[C@@H](CO)[C@H](O)[C@@H]1O
FC(F)(F)c1cc(CO[C@@H]2CCCN[C@H]2c2ccccc2)cc(C(F)(F)F)c1
O=C(/C=C\c1ccc(O)cc1)c1ccc(O)cc1O
COC(=O)[C@@H](NC(=O)c1cc(-c2ccccc2)nc2ccccc12)c1ccccc1
CN1CCc2cc(O)c(O)cc2[C@H](c2ccccc2)C1
COc1cc(/C=C\C(=O)N2CCC=CC2=O)cc(OC)c1OC
COc1cc([C@H]2c3cc4c(cc3[C@@H](O[C@H]3O[C@H]5CO[C@@H](C)O[C@H]5[C@@H](O)[C@@H]3O)[C@@H]3COC(=O)[C@H]23)OCO4)cc(OC)c1O

biological target: 3',5'-cyclic-AMP phosphodiesterase 4B (Homo sapiens) (UniProt Q07343); test: qHTS Assay for Inhibitors of PDE-IV (AID 607; active = well fitted activation curve with a large enough effect in the main read-out, with a control signal flat, not every such curve was filed as active); details: HEK293 ACTOne CNG channel cells, membrane potential fluorescence; series mostly up to 22.9 µM
Summary of the method: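 Cell-based read-out of cAMP via a modified cyclic nucleotide-gated channel and membrane potential dye (535/590 nm) in HEK293 cells expressing PDE4 endogenously. Compounds tested up to 22.9 uM final; 100 uM RO 20-1724 reference.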

Chain of 3',5'-cyclic-AMP phosphodiesterase 4B (Homo sapiens) (Q07343 whole entry, looked up): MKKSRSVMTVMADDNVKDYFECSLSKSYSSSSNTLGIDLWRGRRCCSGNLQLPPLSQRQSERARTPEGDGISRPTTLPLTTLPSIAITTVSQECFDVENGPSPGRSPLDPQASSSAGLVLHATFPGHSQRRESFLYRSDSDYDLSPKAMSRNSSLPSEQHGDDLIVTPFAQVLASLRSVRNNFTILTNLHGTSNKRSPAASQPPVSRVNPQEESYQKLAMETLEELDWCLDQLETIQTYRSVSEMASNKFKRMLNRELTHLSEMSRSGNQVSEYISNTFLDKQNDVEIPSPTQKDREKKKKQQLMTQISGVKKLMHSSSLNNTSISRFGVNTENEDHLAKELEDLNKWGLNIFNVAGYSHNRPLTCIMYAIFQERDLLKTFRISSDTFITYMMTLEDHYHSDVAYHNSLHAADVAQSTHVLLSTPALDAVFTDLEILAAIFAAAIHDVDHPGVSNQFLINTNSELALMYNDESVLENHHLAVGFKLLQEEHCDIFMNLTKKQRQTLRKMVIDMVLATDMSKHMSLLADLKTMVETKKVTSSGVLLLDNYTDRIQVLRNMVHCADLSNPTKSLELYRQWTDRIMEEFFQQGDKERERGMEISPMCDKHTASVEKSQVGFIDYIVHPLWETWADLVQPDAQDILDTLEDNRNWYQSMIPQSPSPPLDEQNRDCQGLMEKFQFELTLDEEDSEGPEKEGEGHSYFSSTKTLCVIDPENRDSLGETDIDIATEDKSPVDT

Potency, inactive:
CC[C@]1(O)C[C@H]2CN(CCc3c([nH]c4ccccc34)[C@](C(=O)OC)(c3cc4c(cc3OC)N(C)[C@@H]3[C@](O)(C(=O)OC)[C@H](OC(C)=O)[C@]5(CC)C=CCN6CC[C@]43[C@@H]65)C2)C1
Nc1ncnc2c1ncn2[C@@H]1O[C@@H](CO)[C@H](O)[C@@H]1O
O=C(/C=C\c1ccc(O)cc1)c1ccc(O)cc1O
CN1CCc2cc(O)c(O)cc2[C@H](c2ccccc2)C1
COc1cc(/C=C\C(=O)N2CCC=CC2=O)cc(OC)c1OC
